Test results from the supplement of paper PMC4022240.
± gives the standard deviation.

Key:
Test in all cases: peptide microarray binding signal (635 nm), min-max normalized on array (fraction of array maximum); higher = stronger binding
[1] = target: T1, HaloTag-ATRX ADD domain (163-292)
T1 chain: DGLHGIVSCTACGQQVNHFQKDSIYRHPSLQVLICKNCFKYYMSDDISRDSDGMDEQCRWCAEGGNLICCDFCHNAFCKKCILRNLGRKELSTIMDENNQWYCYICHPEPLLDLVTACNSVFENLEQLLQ
In short: (§1)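 Triplicate spots of histone 13-mer peptide–cellulose conjugates with a Cy3 tracer were printed on nitrocellulose and probed for 1 h at 4°C with biotin-labelled HaloTag reader fusions (10 nM to 1 μM) plus streptavidin-Alexa Fluor 647 or rabbit histone antibodies (1:10,000 to 1:2,000) plus anti-rabbit Alexa 647. An Axon GenePix 4000B read the 635 nm channel. Binding signal is the spot-triplicate mean intensity after min-max scaling within each library.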

[2] = target: HaloTag-ING2 PHD (mouse Ing2 200-280)
In short: as §1

[3] = target: anti-H3K4me3 antibody ab8580
In short: as §1

[4] = target: anti-H3K9me3 antibody ab8898
In short: as §1

[5] = peptide region: H4 53-65, peptide modifications: H4K59me3, binder concentration: 1:2,000 dilution
[6] = peptide region: H4 53-65, peptide modifications: H4K59me3, binder concentration: 1:10,000 dilution
[7] = peptide region: Unmod H1 variant, binder concentration: 50 nM
[8] = peptide region: Unmod H1 variant, binder concentration: 500 nM
[9] = peptide region: Unmod H1 variant, binder concentration: 10 nM
[10] = peptide region: Unmod H1 variant, binder concentration: 100 nM
[11] = peptide region: Unmod H1 variant, binder concentration: 1:2,000 dilution
[12] = peptide region: Unmod H1 variant, binder concentration: 1:10,000 dilution

Binder	peptide microarray binding signal ([1]; peptide region: H4 53-65, peptide modifications: H4K59me3, binder concentration: 50 nM)	peptide microarray binding signal ([1]; peptide region: H4 53-65, peptide modifications: H4K59me3, binder concentration: 500 nM)	peptide microarray binding signal ([2]; peptide region: H4 53-65, peptide modifications: H4K59me3, binder concentration: 10 nM)	peptide microarray binding signal ([2]; peptide region: H4 53-65, peptide modifications: H4K59me3, binder concentration: 100 nM)	peptide microarray binding signal [3, 5]	peptide microarray binding signal [3, 6]	peptide microarray binding signal [4, 5]	peptide microarray binding signal [4, 6]	peptide microarray binding signal [1, 7]	peptide microarray binding signal [1, 8]	peptide microarray binding signal [2, 9]	peptide microarray binding signal [2, 10]	peptide microarray binding signal [3, 11]	peptide microarray binding signal [3, 12]	peptide microarray binding signal [4, 11]	peptide microarray binding signal [4, 12]
ETRGVLKVFLENV [H4 53-65 E T R G V L Kme3 V F L E N V]	0.00755 ± 0.00027	0.00719 ± 0.00011	0.0074 ± 5.7e-05	0.006945 ± 4.9e-05	0.00549 ± 0.00064	0.00616 ± 0.00023	0.017 ± 0.0023	0.0133 ± 0.00048								
TENSTSAPAAKPK [Unmod H1 variant T E N S T S A P A A K P K]									0.0132 ± 0.00019	0.0173 ± 0.002	0.005132 ± 2.5e-05	0.00694 ± 0.00038	0.000906 ± 4.9e-05	0.00188 ± 3.5e-05	0.00136 ± 1.7e-05	0.0015 ± 2.5e-05
AKPKRAKASKKST [Unmod H1 variant A K P K R A K A S K K S T]									0.0106 ± 0.0005	0.018 ± 0.00086	0.00334 ± 4.8e-05	0.00638 ± 0.0014	0.000378 ± 1.4e-05	0.000913 ± 2.8e-05	0.000347 ± 7e-06	0.000634
KKSTDHPKYSDMI [Unmod H1 variant K K S T D H P K Y S D M I]									0.01 ± 7.3e-05	0.00895 ± 0.0005	0.00269 ± 3e-05	0.00418 ± 0.00013	0.000717 ± 7.3e-05	0.000856 ± 1.8e-05	0.000196 ± 2.1e-06	0.00075 ± 7.9e-06
SDMIVAAIQAEKN [Unmod H1 variant S D M I V A A I Q A E K N]									0.0102 ± 0.00022	0.00514 ± 0.00038	0.00555 ± 0.00034	0.00326 ± 5.1e-05	0.00111 ± 2.4e-05	0.00126 ± 4.3e-05	0.000559 ± 2.9e-05	0.00104 ± 2.1e-05
AEKNRAGSSRQSI [Unmod H1 variant A E K N R A G S S R Q S I]									0.0112 ± 0.00071	0.0179 ± 0.0034	0.00495 ± 0.00025	0.00943 ± 0.0026	0.000453 ± 4.1e-05	0.000913 ± 1.6e-05	0.000544 ± 1.5e-05	0.00219 ± 0.00045
SHYKVGENADSQI [Unmod H1 variant S H Y K V G E N A D S Q I]									0.00937 ± 0.00014	0.00671 ± 0.00048	0.00197 ± 2.3e-05	0.00298 ± 0.00012	0.000227 ± 4.2e-06	0.000571	0.000181	0.000404 ± 4.4e-06
DSQIKLSIKRLVT [Unmod H1 variant D S Q I K L S I K R L V T]									0.0155 ± 0.00047	0.0281 ± 0.00085	0.003819 ± 3.5e-05	0.00801 ± 0.00074	0.000623 ± 3.1e-05	0.00137 ± 1.3e-05	0.000513 ± 9.7e-06	0.00127 ± 2.5e-05
RLVTTGVLKQTKG [Unmod H1 variant R L V T T G V L K Q T K G]									0.0191 ± 0.00044	0.035 ± 0.0031	0.0205 ± 0.0038	0.0395 ± 0.0068	0.00321 ± 0.00047	0.00348 ± 4.9e-05	0.00151 ± 8.2e-05	0.001903 ± 1.8e-05
SFRLAKSDEPKKS [Unmod H1 variant S F R L A K S D E P K K S]									0.0196 ± 0.0052	0.0223 ± 0.001	0.00448 ± 0.00019	0.0192 ± 0.0084	0.001 ± 0.00013	0.00154 ± 9.8e-05	0.000785 ± 0.00015	0.000923 ± 9.6e-06
